Screening results as filed in PubChem BioAssay.
Sampled rows, rich in hits. Any-hit rate of the full collection: about 5.7%.
HP1b chromo inh: inhibitors of HP1-beta chromodomain binding to methylated histone tails; P83916; AlphaScreen HP1-beta / biotin-H3K9me3 peptide binding; Potency, µM (top dose mostly 114 µM), for inactives: top-dose activity change, negative = inhibition, most hits filed as inhibitors; hit rate 0.56% among 390,000; note: potency is the fitted concentration of half-maximal effect; nearly all actives have a fitted effect of over 70% in size
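Compound inhibition of the preformed complex between 50 nM HP1-beta and 50 nM biotinylated H3K9me3 peptide was read by AlphaScreen. Buffer was PBS pH 7.4 with 0.01% Tween-20. Incubations ran 30 min at room temperature, with 10 ug/mL donor/acceptor beads.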
JMJD2A Tudor inh: JMJD2A Tudor domain (human) inhibition. Potency, µM (series often up to 114 µM), for the others: top-dose activity change, negative = inhibition, hits mostly inhibitors. AlphaScreen JMJD2A-Tudor / H3K4me3 peptide binding. hit rate 4.4% among 390,000. O75164; note: potency is the fitted concentration of half-maximal effect; % is set by controls: 0 for no effect and ±100 for the full control effect; nearly all actives have a fitted effect of over 50% in size
JMJD2E inh: blocks human JMJD2E demethylase activity | JMJD2E catalytic domain, FDH-coupled NADH fluorescence (FDH is formaldehyde dehydrogenase) | Potency, µM (doses to about 57.1 µM), for inactives: at the top dose activity change, negative = inhibition, actives largely listed as inhibitors | hit rate 1.6% among 230,000 | AID 2147; active = well fitted inhibition curve with a large enough effect, not every such curve was filed as active; inconclusive = small, poorly fitted or top-dose-only effect, or another doubt; inactive = no such curve, though single readings can be large or run the other way;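 note: potency is the fitted concentration of half-maximal effect; 0% = wells with enzyme and -100% = buffer wells without enzyme; nearly all actives have a fitted effect of over 50% in size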
PI5P4Ka inh: blocks human PI5P4K alpha kinase activity; hit rate 1.2% among 330,000; AID 652105; PI5P4Kalpha enzyme, ADP-Glo luminescence, 60 min; stronger effect = lower value; max response, %; active = max response of -50% or lower; inconclusive = between -30% and -50%; inactive = -30% or higher; note: value at the top dose of about 77 µM; % is set by controls: 0 for no effect and ±100 for the full control effect
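Enzyme plus substrate dispensed, test compounds pinned in, then ATP (5 microM final) added. After 60 min at RT, ADP-Glo reagent 1 for 45 min and reagent 2 for 30 min preceded luminescence imaging.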
BAZ2B inh: blocks human BAZ2B; Q9UIF8; AlphaScreen BAZ2B-H3K14Ac peptide displacement; Potency, µM (highest dose often 114 µM), without a hit: at the highest dose activity change, negative = inhibition, hits mostly inhibitors; hit rate 4.4% among 360,000; note: potency is the fitted concentration of half-maximal effect; % is set by controls: 0 for no effect and ±100 for the full control effect; nearly all actives have a fitted effect of over 60% in size
Target sequence (Q9UIF8 whole entry, looked up): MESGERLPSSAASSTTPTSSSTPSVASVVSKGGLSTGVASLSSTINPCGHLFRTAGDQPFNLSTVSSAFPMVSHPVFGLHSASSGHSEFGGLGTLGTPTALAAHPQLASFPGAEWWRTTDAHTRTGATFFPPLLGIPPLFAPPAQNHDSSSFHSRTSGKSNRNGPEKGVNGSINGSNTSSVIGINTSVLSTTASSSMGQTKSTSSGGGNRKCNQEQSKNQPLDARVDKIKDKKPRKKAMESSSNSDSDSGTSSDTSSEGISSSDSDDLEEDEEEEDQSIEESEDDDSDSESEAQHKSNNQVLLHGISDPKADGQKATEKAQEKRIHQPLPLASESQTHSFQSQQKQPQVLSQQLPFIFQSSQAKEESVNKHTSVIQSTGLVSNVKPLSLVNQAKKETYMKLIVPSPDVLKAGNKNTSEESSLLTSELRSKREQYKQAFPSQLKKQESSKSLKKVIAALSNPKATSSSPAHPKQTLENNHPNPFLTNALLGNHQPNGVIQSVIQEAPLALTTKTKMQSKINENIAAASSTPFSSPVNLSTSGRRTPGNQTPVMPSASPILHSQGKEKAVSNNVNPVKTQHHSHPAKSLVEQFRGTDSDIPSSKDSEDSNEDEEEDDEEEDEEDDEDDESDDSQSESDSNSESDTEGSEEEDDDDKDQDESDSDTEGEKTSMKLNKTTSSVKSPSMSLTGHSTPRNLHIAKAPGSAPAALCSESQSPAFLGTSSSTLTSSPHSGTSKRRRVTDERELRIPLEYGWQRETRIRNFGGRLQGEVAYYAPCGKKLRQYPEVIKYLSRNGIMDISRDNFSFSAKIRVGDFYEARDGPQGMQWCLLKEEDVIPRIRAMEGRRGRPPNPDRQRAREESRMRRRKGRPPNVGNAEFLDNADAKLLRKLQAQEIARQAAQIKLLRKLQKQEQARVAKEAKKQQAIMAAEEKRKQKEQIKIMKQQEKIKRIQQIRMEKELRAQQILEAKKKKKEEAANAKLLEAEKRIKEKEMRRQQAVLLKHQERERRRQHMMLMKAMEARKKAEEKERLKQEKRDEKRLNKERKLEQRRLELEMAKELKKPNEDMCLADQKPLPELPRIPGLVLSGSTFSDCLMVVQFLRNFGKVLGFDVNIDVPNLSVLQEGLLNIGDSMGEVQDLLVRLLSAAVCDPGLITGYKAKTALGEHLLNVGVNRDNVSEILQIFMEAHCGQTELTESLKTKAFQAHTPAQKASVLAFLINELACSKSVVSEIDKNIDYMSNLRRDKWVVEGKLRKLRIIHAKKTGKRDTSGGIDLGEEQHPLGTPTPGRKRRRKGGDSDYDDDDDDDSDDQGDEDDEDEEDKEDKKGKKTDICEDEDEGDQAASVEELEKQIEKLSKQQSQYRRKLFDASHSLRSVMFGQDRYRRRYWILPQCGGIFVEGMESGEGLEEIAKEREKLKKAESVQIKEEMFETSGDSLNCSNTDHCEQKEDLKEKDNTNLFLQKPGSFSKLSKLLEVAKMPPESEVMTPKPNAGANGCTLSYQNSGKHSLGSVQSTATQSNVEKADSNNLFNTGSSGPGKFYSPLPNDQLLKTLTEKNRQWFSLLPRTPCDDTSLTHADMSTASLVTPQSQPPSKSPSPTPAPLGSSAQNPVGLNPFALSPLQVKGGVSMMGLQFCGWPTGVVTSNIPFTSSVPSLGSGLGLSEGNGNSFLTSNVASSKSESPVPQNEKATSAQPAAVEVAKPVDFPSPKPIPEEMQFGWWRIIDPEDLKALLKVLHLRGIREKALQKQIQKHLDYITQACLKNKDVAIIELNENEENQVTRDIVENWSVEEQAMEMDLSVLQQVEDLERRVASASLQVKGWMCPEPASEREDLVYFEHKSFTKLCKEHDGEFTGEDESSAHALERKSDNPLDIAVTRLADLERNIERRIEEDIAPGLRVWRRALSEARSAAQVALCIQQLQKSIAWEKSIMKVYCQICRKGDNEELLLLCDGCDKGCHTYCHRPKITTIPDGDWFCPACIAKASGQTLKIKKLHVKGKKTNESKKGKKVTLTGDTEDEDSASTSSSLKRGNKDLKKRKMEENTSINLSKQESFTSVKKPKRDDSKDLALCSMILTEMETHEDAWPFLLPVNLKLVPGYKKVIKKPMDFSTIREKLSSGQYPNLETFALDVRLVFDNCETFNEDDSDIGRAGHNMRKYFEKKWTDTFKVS
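Protein-peptide AlphaScreen: BAZ2B 50 nM, b-H3K14Ac 50 nM, 1x PBS pH 7.4 + 0.01% Tween-20. Preincubation 30 min RT; cpd 30 min RT (top 110 uM); beads 20 min RT, light-protected.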
L3MBTL1 block: inhibitors of human L3MBTL1; Q9Y468; hit rate 0.66% among 230,000; Potency, µM (doses to about 57.1 µM), for the others: at the highest dose activity, negative = inhibition, hits mostly inhibitors; AlphaScreen L3MBTL1–H3K9me1 peptide binding; AID 485360; note: potency is the fitted concentration of half-maximal effect; % is set by controls: 0 for no effect and ±100 for the full control effect; nearly all actives have a fitted effect of over 60% in size
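Displacement of a biotinylated histone H3(1-15) peptide monomethylated at Lys9 (75 nM) from L3MBTL1 (50 nM) was measured by AlphaScreen after a 30 min room-temperature compound incubation; cefsulodin titration served as intraplate control.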
* = called active by the depositor; ? = inconclusive; nt = not tested or not shown; ! = a repeat was not active; [ ] = dose if it differs, or a comment. Unless noted, calls come from the whole dose curve; as a rule, active = well fitted inhibition curve with a large enough effect; inconclusive = small, poorly fitted or top-dose-only effect; inactive = no such curve, though single readings can be large or run the other way.

SMILES	HP1b chromo inh	JMJD2A Tudor inh	JMJD2E inh	PI5P4Ka inh	BAZ2B inh	L3MBTL1 block
COC(=O)CNC(=O)C1Nc2ccc(OC(F)(F)F)cc2C2C=CCC12 (configuration not stated)	38%	-17%	nt	3	nt	nt
c1ccc2c(c1)Nc1nccnc1S2	-23%	45µM*	?	?	-1%	9%
O=C1CC(c2ccco2)Sc2nc3ccccc3n21 (configuration not stated)	19%	79µM*	-2%	?	-32%	-9%
Cc1ccc(-n2c(Cc3ccccc3)n[nH]c2=S)cc1	-5%	7.1µM*	5%	nt	-23%	0%
O=C(NCCCNC(=O)c1cncc(O)c1)c1cncc(O)c1	35%	-2%[11.4 µM]	?	-8	?	nt
COc1cc(CN2CCN(S(=O)(=O)c3ccc(NC(C)=O)cc3)CC2)cc(OC)c1OC	?	22µM*	nt	nt	50µM*	nt
CCOC(=O)C1=C(CSc2nc(C)ccc2C#N)OC(N)=C(C#N)C1c1cccc(OC)c1OC (configuration not stated)	16%	?	?	6	56µM*	-9%
CCCCC#Cc1cncc(C(=O)N/N=C/c2cccc(OC)c2)c1	31%	-21%	2%	-5	-11%	-5%
CC1(C)OC2CC3C4CC(F)C5=CC(=O)C=C[C@@]5(C)[C@@]4(F)C(O)C[C@@]3(C)[C@]2(C(=O)CO)O1 (some centres not stated)	nt	nt	-12%	nt	nt	nt
O=C(COC(=O)c1ccc2ccccc2c1O)NCC(F)(F)F	-8%	?	?	-2	79µM*	2%
Cc1ccc(NS(=O)(=O)c2ccc(-c3cnc(C4CC4)o3)cc2)c(C)c1	-10%[57 µM]	?	nt	0	-33%	nt
Cc1sc(-n2cccc2)c(C(=O)O)c1C	28%	-36%	-1%	nt	50µM*	-14%
O=C1CC(c2ccccc2)Sc2nc3ccccc3n21 (configuration not stated)	60%	18%	-7%	1	11%	6%
COc1ccc(S(=O)(=O)N2CCCCC2c2cc(C(=O)Nc3ccccc3)no2)cc1 (configuration not stated)	nt	nt	nt	6	nt	nt
O=C(CSCc1cnn(-c2ccccc2)c1-n1cccc1)NCc1cccc(Cl)c1	21%	0%	nt	nt	-4%	nt
CC[n+]1ccc(/C=C2\Sc3ccccc3N2CCCS(=O)(=O)[O-])c2ccccc21	?	?	?	4	50µM*	-15%
CCCCC(=O)NNC(=S)NC(=O)CCC	21%	50µM*	-3%	-10	26%	27%
O=C(COC(=O)c1cccc(Br)c1)Nc1ccc2[nH]c(=O)[nH]c2c1	6%	-13%	nt	-12	2%	5%
Cc1cc(=O)[nH]c(N/N=C/c2ccc(C)o2)n1	22%	56µM*	?	-3	-4%	15%
S=c1[nH]nc(-c2ccncc2)n1Cc1ccco1	15%	7.9µM*	-7%	nt	-5%	-5%[11.4 µM]
COc1cc(/C=C2\SC(=S)N(NC(=O)c3ccc(O)cc3)C2=O)ccc1O	56µM*	?	nt	-22	40µM*	nt
O=C(CNCCc1ccccc1)N1CCc2ccccc2C1	?	3.2µM*	?	9	50µM*	1%
N#Cc1ccc(NC(=O)COCc2cc(-c3ccc4c(c3)OCO4)on2)cc1	7%	-15%	nt	nt	-2%	nt
CC(C)CC1=NN(C(=O)c2cccnc2)C(O)(C(F)(F)F)C1 (configuration not stated)	42%	-3%	-7%	-2	9%	4%
CCCC1NC(C(=O)O)Cc2c1[nH]c1ccccc21 (configuration not stated)	-4%	16µM*	nt	-8	-4%	4%
SMILES	HP1b chromo inh	JMJD2A Tudor inh	JMJD2E inh	PI5P4Ka inh	BAZ2B inh	L3MBTL1 block
CCC(c1n[nH]c(=S)n1-c1ccccc1)N(C)C (configuration not stated)	26%	32µM*	-18%	1	-23%	3%
O=C(CSc1nc2ccccc2s1)Nc1ccc(N2CCOCC2)c(Cl)c1	23%	-22%	-5%	7	4%	-1%
CCOC(=O)c1ccccc1NC(=O)CSC(C)C(=O)Nc1cc(C)on1 (configuration not stated)	20%	-6%	nt	-2	-4%	-3%
CN(C)c1ccc(NC(=O)c2ccc3nc[nH]c3c2)cc1	15%	-34%	nt	-14	45µM*	nt
COc1ccc(OC)c(NC(=O)c2c(NCc3sccc3C)sc3c2CCCCC3)c1	0%	?	nt	nt	?	nt
COc1ccc(CN2CCN(C(=O)CC(C)C)CC2)cc1	?	7.9µM*	nt	-4	?	0%
CCc1ccc(OCc2cc(=O)n3cc(C)sc3n2)cc1	44%	5%	nt	nt	5%	nt
O=c1c2ccccc2sn1-c1nccs1	?	5.6µM*	7.9µM*	-81*	5µM*	0%
O=C(NCc1ccccn1)C1(C(F)(F)F)C/C(=C\CCO)CCCO1 (configuration not stated)	33%	28µM*!	nt	-4	nt	nt
O=C(NNS(=O)(=O)c1ccc(Br)cc1)c1ccncc1	5%	?	-3%	nt	-28%	4%
O=C(O)COc1ccc2c(c1)O/C(=C\c1ccco1)C2=O	40µM*	20µM*	nt	?	40µM*	nt
O=C(N/N=C(\Cc1ncc[nH]1)c1ccccc1)c1ccccc1	nt	nt	4%	nt	-1%	nt
O=C(c1ccc(Cl)c(Cl)c1)N1CCC(=O)N(C(CO)Cc2ccccc2)CC1 (configuration not stated)	-22%	35µM*	nt	-3	nt	nt
OC(CNC1CCCCCC1)COc1cccc2ccccc12 (configuration not stated)	-19%	3.5µM*	nt	14	?	nt
O=C(CC(NC(=O)OCc1ccccc1)c1nn[nH]n1)OCc1ccccc1 (configuration not stated)	nt	nt	nt	1	nt	nt
CCOc1ccc(-n2c(-c3ccc(Br)cc3)cc3c2CC(C)(C)CC3=O)cc1	?	13µM*	nt	nt	10µM*	nt
CCn1c(-c2cc(-c3cc(C)ccc3C)nc3ccccc23)n[nH]c1=S	15%	56µM*	?	-8	?	-1%
COc1ccccc1-c1nc(S(=O)(=O)c2ccccc2)c(N2CCCCC2)o1	?	79µM*	nt	-18	-23%	nt
COc1ccc(N2C(c3ccsc3)=Cc3cc4c(cc3C2c2c[nH]c3ccccc23)OCO4)cc1 (configuration not stated)	nt	nt	nt	0	nt	nt
O=C(O)COc1ccccc1C1Nc2ccccc2-c2nnc(SCc3ccc(Cl)cc3)nc2O1 (configuration not stated)	-1%	-33%	nt	nt	?	nt
O=C(NCc1ccc(Cl)cc1)C1CCCN(c2ncnc3onc(-c4ccc(F)cc4)c23)C1 (configuration not stated)	35%	-10%	nt	nt	7%[57.1 µM]	nt
Cc1ccccc1NC(=S)NCCSc1ccc(Cl)cc1	7%	89µM*	10%	-2	?	nt
